Test results published in PubChem BioAssay AID1159580 (chemical genetic matrix, 2015).
Among all 5,500 compounds or so, about 2,000 (36%) were called active. Inconclusive results (about 18%) are left out. No stated cut-off is given here; in the data, active means normalized growth mostly below about 0.91 (no sharp cut-off); inconclusive means no clear call, values can overlap the other calls; inactive means mostly above about 0.92. Some of the results follow.

Test: chemical genetic growth profiling, strain panel (AID 1159580);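 further: tested at 20 µM; growth read once vehicle control cultures reached saturation at 30 °C; 1 = growth at the plate median or of vehicle wells; lower values mean less growth of the strain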
Conditions: S. cerevisiae deletion strains, growth OD
[1] = locus YAL021C, strain ccr4, hits give low values
[2] = locus YAL026C, strain drs2, hits give low values
[3] = locus YAL030W, strain snc1, hits give low values
[4] = locus YBL061C, strain skt5, hits give low values
[5] = locus YBR009C, strain hhf1, hits give low values
[6] = locus YBR023C, strain chs3, hits give low values
[7] = locus YBR171W, strain sec66, hits give low values
[8] = locus YBR231C, strain swc5, hits give low values
[9] = locus YBR279W, strain paf1, hits give low values
[10] = locus YCL011C, strain gbp2, hits give low values
[11] = locus YCL016C, strain dcc1, hits give low values
[12] = locus YCL069W, strain vba3, hits give low values
[13] = locus YCR088W, strain abp1, hits give low values
[14] = locus YDL005C, strain med2, hits give low values
[15] = locus YDL040C, strain nat1, hits give low values
[16] = locus YDR001C, strain nth1, hits give low values
[17] = locus YDR069C, strain doa4, hits give low values
[18] = locus YDR137W, strain rgp1, hits give low values
[19] = locus YDR159W, strain sac3, hits give low values
[20] = locus YDR297W, strain sur2, hits give low values
[21] = locus YDR334W, strain swr1, hits give low values
[22] = locus YDR335W, strain msn5, hits give low values
[23] = locus YDR392W, strain spt3, hits give low values
[24] = locus YEL003W, strain gim4, hits give low values
[25] = locus YEL037C, strain rad23, hits give low values
[26] = locus YEL061C, strain CIN8 (second series), hits give low values
[27] = locus YER015W, strain faa2, hits give low values
[28] = locus YER016W, strain bim1, hits give low values
[29] = locus YER111C, strain swi4, hits give low values
[30] = locus YER155C, strain BEM2 (second series), hits give low values
[31] = locus YFR010W, strain ubp6, hits give low values
[32] = locus YGL167C, strain pmr1, hits give low values
[33] = locus YGL173C, strain kem1, hits give low values
[34] = locus YGL227W, strain vid30, hits give low values
[35] = locus YGL240W, strain doc1, hits give low values
[36] = locus YGL253W, strain hxk2, hits give low values
[37] = locus YHR013C, strain ard1, hits give low values
[38] = locus YHR027C, strain rpn1, hits give low values
[39] = locus YHR030C, strain SLT2, hits give low values
[40] = locus YHR079C, strain IRE1, hits give low values
[41] = locus YHR142W, strain chs7, hits give low values
[42] = locus YJL092W, strain hpr5, hits give low values
[43] = locus YJL095W, strain BCK1 (second series), hits give low values
[44] = locus YJL095W, strain BCK1, hits give low values
[45] = locus YJL115W, strain asf1, hits give low values
[46] = locus YJL129C, strain trk1, hits give low values
[47] = locus YJL154C, strain vps35, hits give low values
[48] = locus YJL164C, strain tpk1, hits give low values
[49] = locus YJL166W, strain qcr8, hits give low values
[50] = locus YJL187C, strain SWE1, hits give low values
[51] = locus YJR066W, strain TOR1, hits give low values
[52] = locus YKL160W, strain elf1, hits give low values
[53] = locus YKR026C, strain gcn3, hits give low values
[54] = locus YKR091W, strain srl3, hits give low values
[55] = locus YLL001W, strain dnm1, hits give low values
[56] = locus YLL026W, hits give low values
[57] = locus YLL041C, strain sdh2, hits give low values
[58] = locus YLR027C, strain aat2, hits give low values
[59] = locus YLR113W, strain HOG1, hits give low values
[60] = locus YLR221C, strain rsa3, hits give low values
[61] = locus YLR258W, strain gsy2, hits give low values
[62] = locus YLR262C, strain YPT6 (second series), hits give low values
[63] = locus YLR320W, strain mms22, hits give low values
[64] = locus YLR342W, strain FKS1, hits give low values
[65] = locus YLR357W, strain rsc2, hits give low values
[66] = locus YLR370C, strain arc18, hits give low values
[67] = locus YLR384C, strain iki3, hits give low values
[68] = locus YML120C, strain ndi1, hits give low values
[69] = locus YMR058W, strain fet3, hits give low values
[70] = locus YMR129W, hits give low values
[71] = locus YMR205C, strain PFK2, hits give low values
[72] = locus YMR231W, strain pep5, hits give low values
[73] = locus YNL071W, strain lat1, hits give low values
[74] = locus YNL183C, strain NPR1, hits give low values
[75] = locus YNL209W, strain ssb2, hits give low values
[76] = locus YNL248C, strain rpa49, hits give low values
[77] = locus YNL322C, strain KRE1 (second series), hits give low values
[78] = locus YNR049C, strain mso1, hits give low values
[79] = locus YOR001W, strain rrp6, hits give low values
[80] = locus YOR070C, strain gyp1, hits give low values
[81] = locus YOR080W, strain dia2, hits give low values
[82] = locus YOR083W, strain WHI5, hits give low values
[83] = locus YOR106W, strain vam3, hits give low values
[84] = locus YOR231W, strain MKK1, hits give low values
[85] = locus YOR265W, strain rbl2, hits give low values
[86] = locus YOR270C, strain vph1, hits give low values
[87] = locus YOR290C, strain snf2, hits give low values
[88] = locus YPL051W, strain arl3, hits give low values
[89] = locus YPL078C, strain atp4, hits give low values
[90] = locus YPL106C, strain sse1, hits give low values
[91] = locus YPL240C, strain hsp82, hits give low values
[92] = locus YPL256C, strain CLN2, hits give low values

Measured: normalized growth

COc1cccc2c1C(=O)c1c(O)c3c(c(O)c1C2=O)C[C@@](O)(C(=O)CO)C[C@@H]3O[C@H]1C[C@H](N)[C@@H](O)[C@H](C)O1
inactive: [7] 0.985 | [9] 0.958 | [12] 0.965 | [13] 0.953 | [14] 0.951 | [15] 0.947 | [16] 0.937 | locus YDR195W, strain ref2 1.09 | [22] 0.928 | [23] 0.906 | [24] 0.955 | [25] 0.991 | [26] 0.982 | [29] 0.988 | [32] 0.969 | [33] 0.997 | [39] 1.01 | [40] 0.994 | [44] 0.958 | [47] 0.952 | [50] 0.93 | [51] 0.948 | [53] 0.926 | [54] 0.943 | [59] 0.91 | [66] 0.96 | [67] 0.977 | [70] 0.963 | [72] 0.967 | [74] 0.935 | [77] 0.943 | [78] 0.937 | [84] 0.997 | [92] 0.981
active: [1] 0.648 | [2] 0.894 | [3] 0.891 | [4] 0.888 | [5] 0.552 | [6] 0.894 | [8] 0.692 | [10] 0.845 | [11] 0.753 | locus YCL061C, strain MRC1, hits give low values 0.897 | [17] 0.848 | [18] 0.846 | [19] 0.501 | [20] 0.906 | [21] 0.78 | [27] 0.801 | [28] 0.862 | [30] 0.595 | [31] 0.867 | [34] 0.889 | [35] 0.488 | [36] 0.576 | [37] 0.635 | [38] 0.854 | [41] 0.84 | [42] 0.855 | [43] 0.913 | [45] 0.682 | [46] 0.337 | [48] 0.737 | [49] 0.59 | [52] 0.75 | [55] 0.875 | [56] 0.851 | [57] 0.918 | [58] 0.821 | [60] 0.759 | [61] 0.834 | [62] 0.826 | [63] 0.312 | [64] 0.873 | [65] 0.785 | [68] 0.794 | [69] 0.806 | locus YMR125W, strain sto1, hits give low values 0.825 | [71] 0.634 | [73] 0.689 | [75] 0.899 | [76] 0.177 | [79] 0.875 | [80] 0.863 | [81] 0.89 | [82] 0.804 | [83] 0.682 | [85] 0.879 | [86] 0.766 | [87] 0.78 | [88] 0.8 | [89] 0.785 | [90] 1.2 [resistant] | [91] 0.926

COc1cccc2c1C(=O)c1c(O)c3c(c(O)c1C2=O)C[C@@](O)(C(=O)CO)C[C@@H]3OC1C[C@H](N)[C@H](O)[C@H](C)O1 (stereo partly drawn)
active: [1] 0.166 | [2] 0.696 | [3] 0.691 | [4] 0.708 | [5] 0.282 | [6] 0.676 | [8] 0.342 | [9] 0.681 | [10] 0.636 | [11] 0.37 | [12] 0.718 | [13] 0.767 | [14] 0.701 | [15] 0.762 | [16] 0.878 | [17] 0.595 | [18] 0.572 | [19] 0.221 | locus YDR195W, strain ref2 1.23 [resistant] | [20] 0.606 | [21] 0.337 | [22] 0.431 | [24] 0.603 | [25] 0.864 | [26] 0.607 | [27] 0.49 | [28] 0.481 | [29] 0.766 | [30] 0.515 | [31] 0.65 | [32] 0.905 | [34] 0.429 | [35] 0.246 | [36] 0.247 | [37] 0.35 | [38] 0.496 | [39] 0.778 | [40] 0.79 | [41] 0.538 | [42] 0.691 | [43] 0.622 | [44] 0.781 | [45] 0.319 | [46] 0.138 | [47] 0.732 | [48] 0.439 | [49] 0.302 | [50] 0.643 | [51] 0.787 | [52] 0.56 | [53] 0.849 | [54] 0.869 | [55] 0.545 | [56] 0.623 | [57] 0.602 | [58] 0.543 | [59] 0.779 | [60] 0.475 | [61] 0.565 | [62] 0.533 | [63] 0.176 | [64] 0.622 | [65] 0.49 | [66] 0.902 | [67] 0.651 | [68] 0.676 | [69] 0.509 | [70] 0.828 | [71] 0.513 | [72] 0.246 | [73] 0.272 | [74] 0.801 | [75] 0.656 | [76] 0.107 | [77] 0.886 | [78] 0.798 | [79] 0.469 | [80] 0.569 | [81] 0.627 | [82] 0.572 | [83] 0.214 | [84] 0.815 | [85] 0.619 | [86] 0.24 | [87] 0.589 | [88] 0.481 | [89] 0.534 | [91] 0.544 | [92] 0.757
inactive: [7] 0.928 | [23] 0.919 | [33] 1.01 | [90] 1.14
